Source: PubChem
Most compounds without a hit are left out; they make up all but 10% or so of the library.
G9a inh = blocks human histone lysine methyltransferase G9a; Q96KQ7; G9a H3K9 monomethylation, AlphaScreen, 2 h; Potency, µM (titrated, usually from 102 µM), without a hit: top-dose activity, negative = inhibition, usual class: inhibitors; hit rate 8.8% among 350,000; note: potency is the fitted concentration of half-maximal effect; % is set by controls: 0 for no effect and ±100 for the full control effect; nearly all actives have a fitted effect of over 75% in size
Target sequence (Q96KQ7 913-1193 limits assumed): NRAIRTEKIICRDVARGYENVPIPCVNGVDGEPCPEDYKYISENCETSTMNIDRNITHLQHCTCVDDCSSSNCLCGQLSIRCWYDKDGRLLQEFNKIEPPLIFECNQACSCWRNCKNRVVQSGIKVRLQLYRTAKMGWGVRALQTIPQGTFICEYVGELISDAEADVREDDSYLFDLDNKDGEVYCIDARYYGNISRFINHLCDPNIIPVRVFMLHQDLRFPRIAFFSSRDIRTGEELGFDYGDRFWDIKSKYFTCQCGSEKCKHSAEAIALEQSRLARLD
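AlphaScreen detection with an anti-monomethyl H3K9 antibody quantified product after a 2 h room-temperature reaction containing 500 nM biotinylated H3K9 peptide, 20 µM SAM and 20 nM enzyme, which had been preincubated 15 min with compound.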
JMJD2A Tudor inh = inhibitors of human JMJD2A Tudor domain | hit rate 4.4% among 390,000 | AlphaScreen JMJD2A-Tudor / H3K4me3 peptide binding | Potency, µM (series often up to 114 µM), for the others: top-dose activity change, negative = inhibition, actives largely listed as inhibitors; note: potency is the fitted concentration of half-maximal effect; % is set by controls: 0 for no effect and ±100 for the full control effect; nearly all actives have a fitted effect of over 50% in size
CtBP-E1A inh = blocks the CtBP interaction with E1A; AlphaScreen GST-E1A/His-CtBP binding, 1536-well; active compounds read low; activity change, % (concentration not given with the values); hit rate 0.49% among 340,000; AID 651724; in the data active = activity change below about -65%; inconclusive = mostly about -30% to -63%; note: % is set by controls: 0 for no effect and ±100 for the full control effect
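Protein mix (5X: 125 nM each GST-E1A, His-CtBP) was incubated with pinned compound 2 h at 37 deg C in dark, in 50 mM Tris pH 8.0 buffer with 300 mM NaCl. Glutathione donor and nickel acceptor beads followed; AlphaScreen signal read after 1 h.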
Six1-Eya2 blk = inhibitors of human Six1/Eya2 interaction; AlphaScreen GST-Six1/His-Eya2 binding, biochemical; active compounds read low; activity change, % (test concentration not listed); hit rate 0.56% among 360,000; in the data active = activity change below about -65%; inconclusive = mostly about -30% to -63%; note: % is set by controls: 0 for no effect and ±100 for the full control effect
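Six1/Eya2 binding was read as AlphaScreen signal after compounds were pinned into GST-Six1 plus His-tagged Eya2 (5X stock 250/500 nM) in pH 8.0 Tris/NaCl/TCEP buffer, beads added, then incubated 1 h, 37 C, dark.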
BAZ2B inh = BAZ2B (human) inhibition. AID 504333. hit rate 4.4% among 360,000. AlphaScreen BAZ2B-H3K14Ac peptide displacement. Potency, µM (top dose mostly 114 µM), for inactives: top-dose activity change, negative = inhibition, usual class: inhibitors; note: potency is the fitted concentration of half-maximal effect; % is set by controls: 0 for no effect and ±100 for the full control effect; nearly all actives have a fitted effect of over 60% in size
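Multi-concentration screen (max 110 uM) measuring displacement of acetylated histone H3 peptide from BAZ2B by AlphaScreen, using 50 nM protein, 50 nM peptide and 10 ug/mL streptavidin donor plus Ni-chelate acceptor beads.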
HP1b chromo inh = HP1-beta chromodomain-methylated histone interaction inhibition | P83916 | AlphaScreen HP1-beta / biotin-H3K9me3 peptide binding | Potency, µM (titrated, usually from 114 µM), without a hit: at the top dose activity change, negative = inhibition, hits mostly inhibitors | hit rate 0.56% among 390,000; note: potency is the fitted concentration of half-maximal effect; nearly all actives have a fitted effect of over 70% in size
Target sequence (P83916 whole entry, looked up): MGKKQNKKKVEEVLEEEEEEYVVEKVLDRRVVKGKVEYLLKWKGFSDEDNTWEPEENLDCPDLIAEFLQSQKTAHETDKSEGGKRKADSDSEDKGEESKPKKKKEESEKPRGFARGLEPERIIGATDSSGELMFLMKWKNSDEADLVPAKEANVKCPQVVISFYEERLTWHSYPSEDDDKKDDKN
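AlphaScreen: HP1-beta (50 nM) preformed 30 min with biotin-H3(1-18)K9me3 peptide (50 nM) in PBS pH 7.4, 0.01% Tween-20. Compound added for 30 min at RT, then streptavidin donor/nickel chelate acceptor beads (10 ug/mL) for 30 min.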
* marks the source's active call; other numbers are inactive results; ? = inconclusive; . = not tested or not shown; [ ] = another dose, or the depositor's remark. Unless noted, calls come from the whole dose curve; as a rule, active = well fitted inhibition curve with a large enough effect; inconclusive = small, poorly fitted or top-dose-only effect; inactive = no such curve, though single readings can be large or run the other way.

SMILES | G9a inh | JMJD2A Tudor inh | CtBP-E1A inh | Six1-Eya2 blk | BAZ2B inh | HP1b chromo inh
COc1cccc(C2CC(c3c(-c4ccccc4)c4cc(Cl)ccc4[nH]c3=O)=NN2S(C)(=O)=O)c1OC (stereo not given) | 40µM* | -15% | -8 | -14 | -22% | 10%
Cn1cnc(Sc2ncnc3nc[nH]c23)c1[N+](=O)[O-] | . | 6.3µM* | . | -9 | ? | ?
CC1C(=O)N2CCCc3cc(NC(=O)C4CCCCC4)cc1c32 (stereo not given) | -33% | 0% | 4 | 0 | 3% | 30%
CCOc1ccc(N2C(=O)CC(NC3CCCCNC3=O)C2=O)cc1 (stereo not given) | 7.9µM* | -15% | -2 | -5 | 1% | 60%
COC(=O)c1sccc1NS(=O)(=O)c1ccc(OC)cc1 | -9%[59 µM] | -15% | 4 | -1 | 2% | 28%
COCc1ccc(C(=O)N2CCCC(Nc3ccc(C(C)C)cc3)C2)o1 (stereo not given) | 45µM* | -34% | -3 | -13 | ? | -10%
O=C(OCc1ccc(Cl)cc1Cl)c1ccncc1 | 16%[59 µM] | 11% | 6 | 14 | 77% | 55%
O=S(=O)(Nc1ccc(S(=O)(=O)Nc2ccccc2)cc1)c1ccccc1 | -28% | -21% | 2 | 1 | 2% | 14%
O=C(c1[nH]c(C(F)(F)F)nc1-c1ccccc1)N1CCN(Cc2c(F)cccc2Cl)CC1 | . | . | -7 | -4 | . | .
C=C1c2ccccc2NC(=S)N1Cc1ccc2c(c1)OCO2 | 32µM* | -9%[11.4 µM] | . | -1 | -32% | 24%
CCN(CC(=O)NCc1ccc(F)cc1)C(=O)c1ccc(Cl)cc1 | 14% | -7% | . | 2 | -1% | 21%
CC(C)c1nnc(SCC(=O)NCCC2=CCCCC2)n1N | 8.9µM* | -14% | -6 | -7 | 4% | ?
Cc1cc(Br)c2nc(-c3ccccc3)c(Cc3cccc(Cl)c3)n2c1 | . | . | -1 | -4 | . | .
CCN(Cc1ccccc1)C(=O)Nc1ccc2c(c1)N(C)C(=O)c1ccccc1S2 | -28%[59 µM] | -21% | . | . | -34% | 6%
Cc1nc2c(C)cccn2c1/C(O)=C1\C(=O)C(=O)N(CCN(C)C)C1c1ccco1 (stereo not given) | -45% | 22µM* | 4 | 0 | 0% | 17%
C[C@]12C=CC(=O)N[C@@H]1CC[C@@H]1C2CC[C@]2(C)C(C(=O)Nc3cc(C(F)(F)F)ccc3C(F)(F)F)CC[C@@H]12 (stereo not given in full) | 34%[59 µM] | . | . | . | . | .
CN(C)c1oc(-c2ccccc2Cl)nc1P(=O)(c1ccccc1)c1ccccc1 | ? | 56µM* | -17 | -8 | ? | -16%
COc1ccc(CC(=O)n2[nH]c(=O)ccc2=O)cc1OC | 1.1µM* | 8.9µM* | 0 | -15 | -32% | 8.9µM*
CCCn1c(-c2ccc(S(=O)(=O)N3CCOCC3)cc2)csc1=Nc1ccc(OCC)cc1 | 13µM* | ? | . | . | ? | ?
c1ccc(Cc2nnc3sc(-c4ccncc4)nn23)cc1 | 3.5µM* | -12% | 5 | 1 | -3% | -26%
CCOC(=O)c1sc(NC(=O)c2c(C)nn(Cc3ccccc3)c2C)cc1C | 50µM* | -7% | -9 | -11 | -2% | 15%
CC1CCCCN1Cc1c(O)ccc2c(=O)c(-c3ccc(Br)cc3)coc12 (stereo not given) | -6% | -7% | 2 | 1 | -13% | 23%
CCOc1ccc(NC(=O)NCCCN2CCN(c3ccc(OC)cc3)CC2)cc1 | ? | ? | . | . | -37% | -4%
CCOC(=O)c1c(-c2cccc([N+](=O)[O-])c2)csc1N | ? | ? | -15 | -12 | 50µM* | -24%
Cc1c(NC(=O)c2cc(-c3ccc(O)cc3)on2)c(=O)n(-c2ccccc2)n1C | -6% | -4%[11.4 µM] | 1 | 23 | -1% | 87%
SMILES | G9a inh | JMJD2A Tudor inh | CtBP-E1A inh | Six1-Eya2 blk | BAZ2B inh | HP1b chromo inh
Cc1ccc(C)n1C1CCS(=O)(=O)C1 (stereo not given) | 56µM* | -5% | 2 | 8 | -7% | 10%
O=C(CSc1nnc(-c2ccccc2)c2ccccc12)NCC1CCCO1 (stereo not given) | -12% | . | . | . | . | .
Cc1ccc(CO/N=C/c2c(O)cc(C)oc2=O)cc1 | 32µM* | ? | 3 | 4 | ? | 40%
COc1ccc(Br)cc1CNc1ccccc1 | 22µM* | 18µM* | . | 3 | 50µM* | ?
CC1CCN(CCCNC(=O)c2cc3sccc3n2C)CC1 | ? | -27% | -5 | -4 | 8% | 16%
COc1ncc2nc(-c3cccs3)c(=O)n(Cc3cccs3)c2n1 | 3%[0.501 µM] | . | . | . | . | .
O=C(CSc1ccc([N+](=O)[O-])cn1)Nc1ccccc1N1CCOCC1 | 40µM* | -27% | -13 | 12 | -25% | 16%
CCOC(=O)c1c(CN2CCN(C)CC2)oc2ccc(OC)cc12 | ? | ? | -8 | 0 | 79µM* | 19%
COc1ccc(N2CCN(C(CNC(=O)C(=O)NCC3CCCO3)c3ccco3)CC2)cc1 (stereo not given) | 32µM* | -26% | 1 | -9 | -2% | -25%
COc1cnc(-c2ccccn2)nc1Oc1cccc(C(F)(F)F)c1 | -11% | . | . | . | ? | .
COc1ccc(C(C(=O)NC(C)(C)C)n2c(-c3ccc(-c4ccccc4)cc3)nc3ccccc32)cc1 (stereo not given) | . | . | 26 | 13 | . | .
CC1(C)Cc2c(C#N)c(NCC3CCCO3)nc(-c3ccco3)c2CO1 (stereo not given) | 10µM* | 41% | 24 | 17 | 11% | 96%
Cc1cccc(NCCC(=O)c2ccc(Br)cc2)c1 | -35% | ? | 8 | -17 | ? | 4%
Fc1ccc(OCCCn2ccnc2)cc1 | 40µM* | 45µM* | 7 | -4 | ? | ?
Cc1ccc(C)c(NC(=O)c2cnc3n(c2=O)CCS3)c1 | 56µM* | -8% | 6 | 1 | -18% | 47%
CC(=O)NC(c1ccccc1)c1cc(Cl)c2cccnc2c1O (stereo not given) | . | ? | -91* | -87* | 35µM* | 32%
N#Cc1ccc(C(=O)Nc2ccc(S(=O)(=O)NC3=NCCCCC3)cc2)cc1 | 50µM* | -6% | 3 | -5 | ? | 18%
CC1CCCCN1C(=O)Cc1ccc(Cl)cc1 (stereo not given) | 9%[59 µM] | -21% | 4 | 7 | -6% | 20%
